The text below walks through data of PubChem BioAssay AID2185 (Vanderbilt High Throughput Screening Facility, 2009).

Potency and affinity values are given separately. Values without a mark were called inactive. No rule for the calls is given here.

This assay addresses Metabotropic glutamate receptor 4 (Rattus norvegicus) (UniProt P31423). Kind of assay: PubChem AID 2185. Particulars: HEK/GIRK cells expressing rat mGluR4, thallium flux PAM; stronger effect = higher value.

Chain of Metabotropic glutamate receptor 4 (Rattus norvegicus) (P31423 whole entry, looked up): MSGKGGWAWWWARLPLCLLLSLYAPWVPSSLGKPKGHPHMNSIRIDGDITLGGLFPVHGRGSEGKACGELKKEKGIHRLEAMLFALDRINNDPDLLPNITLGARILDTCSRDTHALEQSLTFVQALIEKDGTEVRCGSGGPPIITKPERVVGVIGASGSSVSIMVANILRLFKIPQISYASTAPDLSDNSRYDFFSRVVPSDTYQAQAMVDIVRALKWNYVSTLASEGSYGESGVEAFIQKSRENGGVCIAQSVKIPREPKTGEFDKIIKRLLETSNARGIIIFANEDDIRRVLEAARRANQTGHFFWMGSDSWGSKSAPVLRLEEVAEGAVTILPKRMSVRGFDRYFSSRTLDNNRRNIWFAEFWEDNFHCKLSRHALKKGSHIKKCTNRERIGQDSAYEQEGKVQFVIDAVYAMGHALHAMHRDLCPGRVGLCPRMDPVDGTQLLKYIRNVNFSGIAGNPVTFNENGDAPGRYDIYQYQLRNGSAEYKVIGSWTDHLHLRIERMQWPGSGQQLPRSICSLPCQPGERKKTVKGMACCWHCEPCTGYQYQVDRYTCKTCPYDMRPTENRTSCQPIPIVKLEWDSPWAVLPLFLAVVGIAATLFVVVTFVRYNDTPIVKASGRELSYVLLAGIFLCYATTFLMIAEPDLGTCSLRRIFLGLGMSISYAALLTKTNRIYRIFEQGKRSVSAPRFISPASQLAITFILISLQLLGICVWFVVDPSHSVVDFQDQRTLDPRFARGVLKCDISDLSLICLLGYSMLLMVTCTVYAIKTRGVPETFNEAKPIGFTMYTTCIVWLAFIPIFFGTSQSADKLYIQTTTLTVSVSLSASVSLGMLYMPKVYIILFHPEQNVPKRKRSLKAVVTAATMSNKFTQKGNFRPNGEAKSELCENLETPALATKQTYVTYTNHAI

In the case of `N#Cc1ccc(NC(=O)c2ccccn2)cc1C(F)(F)F`, the % glutamate max is 26.3%.
